From PubChem BioAssay
Shown are actives, neighbours in structure and some others; about 19% of the full set was active somewhere.
DT40 TDP1 no CPT: qHTS for Inhibitors of human tyrosyl-DNA phosphodiesterase 1 (TDP1): qHTS in cells in absence of CPT; Potency, µM (doses to about 46.2 µM), without a hit: at the highest dose activity change, negative = growth inhibition, usual class: inhibitors; DT40 Tdp1-/- hTDP1 cells, no CPT, ATP luminescence, 48 h; AID 686978, 2013; actives 15% (n = 420,000); further: potency means the concentration at half of the fitted maximal effect; nearly all actives have a fitted effect of over 55% in size
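DT40 Tdp1-/-;hTDP1 cells, no CPT (DMSO vehicle only), 400 cells/well; compounds pin-transferred; ≥48 hr, 37 °C; CellTiter-Glo 30 min RT dark, luminescence read.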
IL1B secr inh: inflammasome signaling inhibition, IL-1 beta readout | actives 4.7% (n = 360,000) | activity change, % at 57.5 µM | AID 743279 | THP-1 LPS/ATP IL-1B secretion, AlphaLISA, 16 h; stronger effect = lower value; in the data active means activity change below about -50%; inconclusive means mostly about -30% to -49%
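Secreted IL-1B measured by AlphaLISA bead assay after 16 h compound exposure of THP-1 cells; compounds (final up to 57.5 uM) added 1 h before LPS (250 ng/mL) and ATP (1.25 mM) stimulation; lower signal means less secretion.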
HT1080-NT tox: kills 2HG-producing HT-1080-NT fibrosarcoma cells. Potency, µM (series often up to 46.1 µM), without a hit: at the top dose activity, negative = less viability, most hits filed as cytotoxic. HT-1080-NT fibrosarcoma viability, CellTiter-Glo ATP luminescence, 48 h. actives 1.6% (n = 360,000);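 further: NT is the 2HG producing partner of a matched IDH1 knockdown line; potency means the concentration at half of the fitted maximal effect; 0% = DMSO-treated cells and -100% = media-only wells without cells; nearly all actives have a fitted effect of over 55% in size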
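Viability by CellTiter-Glo luminescence after 48 h compound exposure at 37C of HT-1080-NT cells (750/well, RPMI, 5% FBS). % activity scaled between DMSO wells and medium-only wells, then curve-fitted and categorized by curve class.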
DT40 TDP1 CPT: DT40-hTDP1 cell growth loss with CPT; AID 686979; actives 12% (n = 420,000); chicken DT40 Tdp1-/-;hTDP1 cells + 20 nM CPT, ATP luminescence, 48 h; Potency, µM (doses to about 46.2 µM), for the others: at the top dose activity change, negative = growth inhibition, most hits filed as inhibitors; further: potency means the concentration at half of the fitted maximal effect; nearly all actives have a fitted effect of over 55% in size
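Chicken DT40 Tdp1-/- cells complemented with human TDP1, 400 cells/well, exposed to compounds plus 20 nM camptothecin for at least 48 h at 37 C; viability read as ATP content by CellTiter-Glo luminescence.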
HT1080 IDH1KD tx: toxicity to HT-1080 IDH1 knockdown cells (counter line); Potency, µM (titrated, usually from 46.1 µM), without a hit: top-dose activity, negative = toxicity, actives largely listed as cytotoxic; actives 2% (n = 360,000); HT-1080 IDH1 knockdown viability, ATP luminescence, 48 h;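 further: potency means the concentration at half of the fitted maximal effect; 0% = DMSO wells and -100% = cell-free medium wells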
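Luminescent ATP read-out (CellTiter-Glo, 10 min at room temperature) after 48 h compound exposure at 37 °C gave viability of IDH1-knockdown HT-1080 cells. Activity was normalised to DMSO and cell-free wells, then fitted as concentration-response curves.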
Active calls of the source: *; u = inconclusive; x = not tested or not shown; [ ] = remark or other dose. Unless noted, the call rests on the fitted dose curve; in most records, active means well fitted curve in the direction sought with a large enough effect; inconclusive means small, poorly fitted or top-dose-only effect, or another doubt; inactive means no such curve, though single readings can be large; an effect the other way counts as inactive or inconclusive. Unless noted, on the % scale 0 is the no-effect control and ±100 the full control effect.

SMILES | DT40 TDP1 no CPT | IL1B secr inh | HT1080-NT tox | DT40 TDP1 CPT | HT1080 IDH1KD tx
CC1(C)N=C(N)NC(Nc2ccccc2)=N1 | u | 20 | 8.2µM* | u | u
CCOC(=O)c1ccc(N2C(=O)c3n[nH]c(C)c3C2c2ccc(C(C)(C)C)cc2)cc1 (centres undefined) | u | x | x | -26% | x
COc1cc([N+](=O)[O-])ccc1-c1ccc(/C=N\n2cnnc2)o1 | 1.8µM* | -13 | 6% | 1.6µM* | 8%
O=C1C(Cc2ccc3[nH]ccc3c2)NC(=S)N1c1ccccc1 (centres undefined) | -8% | x | 4% | 4% | 13%
Cc1ccccc1C(=O)N/N=C/c1cccc2ccccc12 | -18% | 30 | 2% | -1% | 0%
Cc1ccc(C(C)C)c(OCC(=O)Nc2cc(-c3nc4ccccc4[nH]3)ccc2C)c1 | 3.7µM* | x | x | 4.6µM* | x
Cc1cccc(-n2ccnc2CN2CCC(CO)(Cc3ccccc3)CC2)c1 | -8% | -1 | 4% | 3% | 7%
COc1cc(CCC(=O)Nc2nnc(C)s2)cc(OC)c1OC | 2.9µM* | 22 | 6.5µM* | 4.6µM* | 7.3µM*
CN(C)c1ccc(-c2nn3c(-c4cccnc4)nnc3s2)cc1 | -16% | -14 | 17% | 4% | 9%
O=C(CSc1nnc(SCc2ccccc2Cl)s1)N/N=C/c1c[nH]c2ccccc12 | u | 28 | -24% | 26µM* | -28%
COc1cc(NC(=O)CN2C(=O)c3ccccc3Sc3ccc(C(=O)N4CCCC4)cc32)cc(OC)c1 | u | x | x | 1% | x
CC12COC3(P(=O)(c4ccccc4)c4ccccc4)CC1CCC23CP(=O)(c1ccccc1)c1ccccc1 (centres undefined) | u | -52* | -19% | u | u
CN(C)c1ccc(C(=O)n2nnc3ccccc32)cc1 | u | x | u | 23µM* | 16µM*
C=CCOc1ccc(C2C(C(=O)c3ccco3)=C(O)C(=O)N2Cc2cccnc2)cc1 (centres undefined) | u | 30 | 7% | -2% | 3%
COc1ccc(S(=O)(=O)c2c(Nc3c(C)cccc3C)sc(C(=O)c3ccc(F)cc3)c2N)cc1 | 5.2µM* | x | x | 5.8µM* | x
COc1cc(-c2[nH]ncc2CN(C)Cc2nonc2C)cc(OC)c1OC | 16µM* | 66 | -1% | u | -7%
Cc1ccc(CNC(=O)CCCCCNC(=O)N2CCn3c2nc2ccccc23)cc1 | u | 0 | 7% | 18µM* | 2%
CCOc1ccccc1C(=O)Oc1c(Sc2ccccc2)c(C)nn1C(C)(C)C | -5% | x | x | -19% | x
COc1ccccc1-c1nnc2sc(-c3cnccn3)nn12 | -25% | 22 | 8% | -22% | 9%
COc1ccc(-c2ccc(C(=O)NCc3cccs3)c3occc23)c(C)c1 | u | -23 | u | u | u
CCOc1ccccc1NC(=O)C1CCCN(c2ncnc3onc(-c4ccc(F)cc4)c23)C1 (centres undefined) | 23µM* | x | x | 21µM* | x
CCOCc1c(C(=O)N2CCN(CC(=O)Nc3ccc(F)cc3)CC2)oc2ccccc12 | -26% | -10 | 11% | -22% | 3%
O=C(Nc1ccccn1)C1CCN(c2ncnc3c2nc2n3CCCCC2)CC1 | u | 17 | 4% | 2.3µM* | 0%
O=C1NC[C@@H](CCCCN2C[C@H](Cc3ccc(O)cc3)N(Cc3ccccc3)C(=O)C2=O)N(Cc2ccccc2)C1=O | -5% | -1 | 18% | -8% | 14%
CC(=O)Nc1ccc(S(=O)(=O)N(C)c2ccc(OCCOc3ccccc3F)cc2)cc1 | u | 13 | u | u | 1%
SMILES | DT40 TDP1 no CPT | IL1B secr inh | HT1080-NT tox | DT40 TDP1 CPT | HT1080 IDH1KD tx
O=C(NC1CC(=O)N(c2ccc(F)cc2)C1)c1ccco1 (centres undefined) | -22% | x | x | -16% | x
O=C(OCC(=O)N1CCc2ccccc21)[C@@H]1CC(O)CN1S(=O)(=O)c1ccccc1[N+](=O)[O-] (some centres undefined) | 18µM* | -15 | -1% | 21µM* | 11%
Clc1ccc(/C=C/c2ccncc2)cc1Cl | -18% | x | x | 10% | x
O=C(CN1C(=O)CSC1=O)N1CCc2ccccc2C1 | -6% | 14 | 3% | -5% | -1%
CCCCN(CCCNC(=O)C1CCN(S(=O)(=O)N2CCOCC2)CC1)c1ccccc1 | 13µM* | -19 | -2% | 13µM* | -3%
N[C@@](C(=O)O)(c1ccc(P(=O)(O)O)cc1)C1CC1 | -8% | x | x | -3% | x
CCCC(C)c1nnc(NC(=O)C2CCCO2)s1 (centres undefined) | -1% | 15 | 5% | 0% | 9%
Cc1cccc(-n2cc(CN3CCN(Cc4nccn4C)CC3)c(-c3cccc(F)c3)n2)c1 | u | u | -25% | u | u
Cc1cc(C)n(C(C)CC(=O)Nc2ccc3c(c2)OCO3)n1 (centres undefined) | u | 2 | -3% | -7% | -1%
CC1=NN(c2nc(-c3ccc(C)cc3)cs2)C(=O)C1N=Nc1ccccc1O (centres undefined) | 4.6µM* | 241 | -27% | 4.1µM* | u
CCOc1ccccc1C(=O)NC1CCN(Cc2ccccc2)CC1 | -5% | 9 | 17% | 1% | 6%
CCC(C)NCCOCCOc1ccc(Cl)c2ccccc12 (centres undefined) | 18µM* | -104* | 16µM* | 9.2µM* | 21µM*
COc1ccc2c(c1)-c1nc(-n3ncc(C(=O)NCC4CCCN(C)C4)c3C3CC3)ncc1CC2 (centres undefined) | -18% | x | x | 4%[9.04 µM] | x
CN(c1cccc(Cl)c1)S(=O)(=O)c1cccc(C(=O)Nc2nc3ccccc3[nH]2)c1 | 23µM* | -62* | u | 21µM* | u
COC(=O)/C=C/C(=O)N1CCN(c2ccccc2)CC1 | 3% | -91* | 19% | 10% | 21%
COc1cccc(/C=C2\Oc3cc(OC(=O)N4CCOCC4)ccc3C2=O)c1 | u | -3 | 29% | u | 3%
O=C(NCc1ccccc1Cl)c1ccc2c(c1)N(Cc1ccccc1)C(=O)CS2 | u | x | x | 23µM* | x
Cc1cc2c(cc1C)C(c1ccccc1F)CC(=O)N2 (centres undefined) | u | 2 | u | u | u
Cn1nc(C(C)(C)C)cc1C(=O)N1CCCC(c2cc(C(=O)Nc3ccccc3Cl)no2)C1 (centres undefined) | 23µM* | -20 | -16% | u | -20%
CCOC(=O)CNc1nc(C(C)(C)C)nc2c1nnn2Cc1ccccc1Cl | 26µM* | 16 | -2% | u | -20%
Cc1ccc2nsnc2c1NC(=O)c1ccc(-c2cc(Cl)ccc2Cl)o1 | u | -2 | 16µM* | u | -27%
